Activity calls are given as the source filed them. Rule for the calls: active = hit-call score of the fitted dose curve at least 0.9, where 1 is the maximum; inactive = score below 0.9.
test system: not listed separately; assay: ATG_PPRE_CIS: Attagene CIS-FACTORIAL HepG2 Assay for human Peroxisome Proliferator-activated Response Element (PPRE) (AID 2282958); conditions: HepG2 PPRE cis-element reporter, Attagene transcription factor profiling; actives raise or lower the signal
Method in brief: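 Read-out: fluorescent reporter mRNA fragments resolved by capillary electrophoresis after RT-PCR. HepG2 cells carried transiently transfected PPRE-driven cis reporter constructs and were dosed for 24 h; gain or loss of signal fitted relative to DMSO.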

Structure (SMILES)	outcome	AC50
CC(C)=CCC/C(C)=C/COC=O	inactive	–
CCC(=O)OCCC(C)CCC=C(C)C (stereo not given)	inactive	–
O=C1C(c2[nH]c3ccc(S(=O)(=O)O)cc3c2O)=Nc2ccc(S(=O)(=O)O)cc21	inactive	–
CCCCOCCOCCOCCOCCO	inactive	–
NCCCCCCN	inactive	–
CC(C)(COC(=O)c1ccccc1)COC(=O)c1ccccc1	inactive	–
O=c1[nH]c(=O)n([C@H]2CCCO2)cc1F	inactive	–
Cc1ccc(C=O)s1	inactive	–
O=C(O)c1cccc(C(F)(F)F)c1	inactive	–
Fc1c(F)c(F)c(Br)c(F)c1F	inactive	–
CCCCCCCCCCC(CO)CCCCCCCC (stereo not given)	inactive	–
C=CCOc1nc(OCC=C)nc(OCC=C)n1	inactive	–
C=C(C)C(=O)O[C@H]1C[C@@H]2CC[C@@]1(C)C2(C)C	–	75.3 µM (active)
CC(C)=CCO	inactive	–
CCOc1ccccc1OCC	inactive	–
CC(=O)C(=O)O	inactive	–
CC1(C)C(=O)N(Br)C(=O)N1Cl	inactive	–
Clc1sc(Cl)c(Cl)c1Cl	inactive	–
CCCOCC(C)O (stereo not given)	inactive	–

test system: not listed separately; assay: ATG_RORE_CIS: Attagene CIS-FACTORIAL HepG2 Assay for human RAR-related Orphan Receptor Element (RORE) (AID 2282959); conditions: HepG2 Attagene cis-factorial RORE reporter, mRNA; actives raise or lower the signal
Method in brief: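 Readout: fluorescent reporter mRNA by RT-PCR plus capillary electrophoresis, 24 h after dosing transfected HepG2 cells. Endogenous transcription factor activity on a cis promoter element is measured. Gain or loss of signal fitted against DMSO.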

Structure (SMILES)	outcome	AC50
CCCCCCCCCCCCOCCO	inactive	–
CCC(=O)OCCC(C)CCC=C(C)C (stereo not given)	inactive	–
CCCCCCCCCCN	inactive	–
O=C1C(c2[nH]c3ccc(S(=O)(=O)O)cc3c2O)=Nc2ccc(S(=O)(=O)O)cc21	inactive	–
CCCCOCCOCCOCCOCCO	inactive	–
CCCCCCCCC=O	inactive	–
OCCCCCO	inactive	–
C=C(C)C(=O)Nc1ccc(Cl)c(Cl)c1	–	27.2 µM (active)
OC[C@H]1O[C@H](O[C@]2(CCl)O[C@H](CCl)[C@@H](O)[C@@H]2O)[C@H](O)[C@@H](O)[C@H]1Cl	inactive	–
Cc1ccc(C=O)s1	inactive	–
O=C(O)c1cccc(C(F)(F)F)c1	inactive	–
C=C(C)C1CCC(C)CC1O (stereo not given)	inactive	–
CO[Si](CCCn1c(=O)n(CCC[Si](OC)(OC)OC)c(=O)n(CCC[Si](OC)(OC)OC)c1=O)(OC)OC	inactive	–
C=CCOc1nc(OCC=C)nc(OCC=C)n1	inactive	–
C=C(C)C(=O)O[C@H]1C[C@@H]2CC[C@@]1(C)C2(C)C	inactive	–
Cc1ccc(S)cc1	inactive	–
CCCCCCOC(=O)CCCCC	inactive	–
CC(C)=CCO	inactive	–
CCOc1ccccc1OCC	inactive	–
CC(=O)C(=O)O	inactive	–
CCC(C)CCCC(C)(C)O (stereo not given)	inactive	–
Clc1sc(Cl)c(Cl)c1Cl	inactive	–
CC1(CO)CN(c2ccccc2)NC1=O (stereo not given)	inactive	–
CCCOCC(C)O (stereo not given)	inactive	–

test system: not listed separately; assay: ATG_Sox_CIS: Attagene CIS-FACTORIAL HepG2 Assay for human SRY-box transcription factor (SOX) (AID 2282960); conditions: HepG2 Attagene cis-factorial SOX reporter, mRNA; actives raise or lower the signal
Method in brief: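 Read-out: fluorescent RT-PCR products of SOX1-linked reporter transcripts resolved by capillary electrophoresis, fitted bidirectionally against DMSO. Transiently transfected HepG2 cells, 24 h after chemical exposure, endogenous transcription factor activity.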

Structure (SMILES)	outcome
CC(C)=CCC/C(C)=C/COC=O	inactive
CCC(=O)OCCC(C)CCC=C(C)C (stereo not given)	inactive
O=C1C(c2[nH]c3ccc(S(=O)(=O)O)cc3c2O)=Nc2ccc(S(=O)(=O)O)cc21	inactive
CCCCOCCOCCOCCOCCO	inactive
NCCCCCCN	inactive
CC(C)(COC(=O)c1ccccc1)COC(=O)c1ccccc1	inactive
O=C(COc1ccc(Cl)cc1)N1CCN(Cc2ccc3c(c2)OCO3)CC1	inactive
O=CCCc1ccccc1	inactive
OCCCCCO	inactive
C=C(C)C(=O)Nc1ccc(Cl)c(Cl)c1	inactive
C=C(C)[C@@H]1CC[C@@H](C)C[C@@H]1O	inactive
OC[C@H]1O[C@H](O[C@]2(CCl)O[C@H](CCl)[C@@H](O)[C@@H]2O)[C@H](O)[C@@H](O)[C@H]1Cl	inactive
O=c1[nH]c(=O)n([C@H]2CCCO2)cc1F	inactive
Cc1ccc(C=O)s1	inactive
C=O	inactive
O=C(O)c1cccc(C(F)(F)F)c1	inactive
Fc1c(F)c(F)c(Br)c(F)c1F	inactive

Structure (SMILES)	outcome
C=C(C)C1CCC(C)CC1O (stereo not given)	inactive
O=S(=O)(O)NC1CCCCC1	inactive
CCCCCCCCCCC(CO)CCCCCCCC (stereo not given)	inactive
C=CCOc1nc(OCC=C)nc(OCC=C)n1	inactive
C=C(C)C(=O)O[C@H]1C[C@@H]2CC[C@@]1(C)C2(C)C	inactive
Cc1ccc(S)cc1	inactive
CCCCCCOC(=O)CCCCC	inactive
Nc1ccc(S(N)(=O)=O)cc1	inactive
CC(C)=CCO	inactive
CCOc1ccccc1OCC	inactive
CC(=O)C(=O)O	inactive
CC1(C)C(=O)N(Br)C(=O)N1Cl	inactive
CCC(C)CCCC(C)(C)O (stereo not given)	inactive
Clc1sc(Cl)c(Cl)c1Cl	inactive
CC1(CO)CN(c2ccccc2)NC1=O (stereo not given)	inactive
CCOC(=O)c1ccccc1OC	inactive
CCCOCC(C)O (stereo not given)	inactive

target: Transcription factor Sp1 (Homo sapiens) (UniProt P08047); assay: ATG_Sp1_CIS: Attagene CIS-FACTORIAL HepG2 Assay for human Specificity Protein 1 (Sp1) (AID 2282961); conditions: HepG2 Sp1 cis-reporter transcription, actives raise or lower the signal
Method in brief: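 Read-out: fluorescence of 6-FAM-labeled, HpaI-digested RT-PCR products separated by capillary electrophoresis. HepG2 cells carried transfected cis-element reporter units and were exposed to chemicals for 24 h; gain or loss of signal fitted relative to DMSO.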

Transcription factor Sp1 (Homo sapiens), sequence (P08047 whole entry, looked up): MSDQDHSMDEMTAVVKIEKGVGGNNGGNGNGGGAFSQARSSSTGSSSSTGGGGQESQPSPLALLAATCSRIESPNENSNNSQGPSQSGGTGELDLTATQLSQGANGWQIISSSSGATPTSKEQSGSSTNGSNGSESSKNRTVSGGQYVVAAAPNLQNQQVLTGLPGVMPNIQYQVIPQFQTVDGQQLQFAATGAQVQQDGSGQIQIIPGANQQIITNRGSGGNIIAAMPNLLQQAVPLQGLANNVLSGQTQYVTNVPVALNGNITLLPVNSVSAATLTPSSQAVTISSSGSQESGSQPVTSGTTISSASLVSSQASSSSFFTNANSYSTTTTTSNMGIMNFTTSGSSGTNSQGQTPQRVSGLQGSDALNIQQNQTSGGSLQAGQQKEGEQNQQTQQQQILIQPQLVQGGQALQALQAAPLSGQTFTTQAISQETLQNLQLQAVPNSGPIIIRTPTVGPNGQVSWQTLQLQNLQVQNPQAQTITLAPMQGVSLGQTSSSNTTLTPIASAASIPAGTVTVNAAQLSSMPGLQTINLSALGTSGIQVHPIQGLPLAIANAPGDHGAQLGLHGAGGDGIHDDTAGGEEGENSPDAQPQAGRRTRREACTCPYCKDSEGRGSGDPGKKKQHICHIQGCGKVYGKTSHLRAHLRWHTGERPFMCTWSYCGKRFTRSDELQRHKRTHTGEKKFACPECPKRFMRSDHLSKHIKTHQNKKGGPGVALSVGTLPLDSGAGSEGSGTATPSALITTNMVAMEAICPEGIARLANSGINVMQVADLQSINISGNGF

Structure (SMILES)	AC50	outcome
CCCCCCCCCCCCOCCO	49.9 µM (active)	–
CC(C)=CCC/C(C)=C/COC=O	–	inactive
CCC(=O)OCCC(C)CCC=C(C)C (stereo not given)	–	inactive
CCCCCCCCCCN	–	inactive
O=C1C(c2[nH]c3ccc(S(=O)(=O)O)cc3c2O)=Nc2ccc(S(=O)(=O)O)cc21	–	inactive
CCCCOCCOCCOCCOCCO	–	inactive
NCCCCCCN	–	inactive
CC(C)(COC(=O)c1ccccc1)COC(=O)c1ccccc1	–	inactive
O=C(COc1ccc(Cl)cc1)N1CCN(Cc2ccc3c(c2)OCO3)CC1	–	inactive
O=CCCc1ccccc1	–	inactive
CCCCCCCCC=O	–	inactive
OCCCCCO	–	inactive
C=C(C)C(=O)Nc1ccc(Cl)c(Cl)c1	–	inactive
C=C(C)[C@@H]1CC[C@@H](C)C[C@@H]1O	–	inactive
OC[C@H]1O[C@H](O[C@]2(CCl)O[C@H](CCl)[C@@H](O)[C@@H]2O)[C@H](O)[C@@H](O)[C@H]1Cl	–	inactive
O=c1[nH]c(=O)n([C@H]2CCCO2)cc1F	–	inactive
Cc1ccc(C=O)s1	–	inactive
C=O	–	inactive
O=C(O)c1cccc(C(F)(F)F)c1	–	inactive

Structure (SMILES)	AC50	outcome
Fc1c(F)c(F)c(Br)c(F)c1F	–	inactive
C=C(C)C1CCC(C)CC1O (stereo not given)	–	inactive
O=S(=O)(O)NC1CCCCC1	–	inactive
CCCCCCCCCCC(CO)CCCCCCCC (stereo not given)	–	inactive
CO[Si](CCCn1c(=O)n(CCC[Si](OC)(OC)OC)c(=O)n(CCC[Si](OC)(OC)OC)c1=O)(OC)OC	–	inactive
C=CCOc1nc(OCC=C)nc(OCC=C)n1	–	inactive
C=C(C)C(=O)O[C@H]1C[C@@H]2CC[C@@]1(C)C2(C)C	–	inactive
Cc1ccc(S)cc1	–	inactive
CCCCCCOC(=O)CCCCC	–	inactive
Nc1ccc(S(N)(=O)=O)cc1	–	inactive
CC(C)=CCO	–	inactive
CCOc1ccccc1OCC	–	inactive
CC(=O)C(=O)O	–	inactive
CC1(C)C(=O)N(Br)C(=O)N1Cl	–	inactive
CCC(C)CCCC(C)(C)O (stereo not given)	–	inactive
Clc1sc(Cl)c(Cl)c1Cl	–	inactive
CC1(CO)CN(c2ccccc2)NC1=O (stereo not given)	–	inactive
CCOC(=O)c1ccccc1OC	–	inactive
CCCOCC(C)O (stereo not given)	–	inactive

Source: PubChem BioAssay (EPA / NIEHS)
